According to PubChem BioAssay (EPA / NIEHS):
Calls of active or inactive are those of the source. The calls were made as follows: active = hit-call score of the fitted dose curve at least 0.9, where 1 is the maximum; inactive = score below 0.9.

Assays:
Details in all cases: mRNA level, 48 h; actives raise or lower the signal
CYP4A11 (gene 1579) = test: LTEA_HepaRG_CYP4A11: Life Technologies and Expression Analysis (LTEA) Assay for CYP4A11 using HepaRG (AID 2283486)
Summary of the method: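 Readout is CYP4A11 mRNA induction or suppression (qRT-PCR, ACTB/GAPDH/POLR2A normalization) in human HepaRG cells after 48 h chemical treatment, concentrations to 100 uM in 0.5% DMSO, fitted bidirectionally against vehicle.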

[1] = read-out: Cytochrome P450 3A4 (Homo sapiens) (UniProt P08684); test: LTEA_HepaRG_CYP3A4: Life Technologies and Expression Analysis (LTEA) Assay for CYP3A4 using HepaRG (AID 2283487)
Summary of the method: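 HepaRG, 48 h exposure, 8-pt CRC from 100 uM (half-log), 0.5% DMSO, duplicates; serum-free induction medium. Readout: CYP3A4 mRNA, qRT-PCR, ACTB/GAPDH/POLR2A normalization. Bidirectional fit vs DMSO.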

[2] = read-out: DNA damage-inducible transcript 3 (DDIT3), DDIT3 (gene 1649); test: LTEA_HepaRG_DDIT3: Life Technologies and Expression Analysis (LTEA) Assay for DNA damage-inducible transcript 3 (DDIT3) using HepaRG (AID 2283488)
Summary of the method: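 qRT-PCR readout (Fluidigm TaqMan), housekeeping-normalized to ACTB, GAPDH, POLR2A. HepaRG cells, 48 h exposure, 8-point half-log series from 100 uM in 0.5% DMSO, duplicates. Gain or loss of signal fitted against DMSO baseline.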

[3] = read-out: Early growth response protein 1 (EGR1) transcription factor, EGR1 (gene 1958); test: LTEA_HepaRG_EGR1: Life Technologies and Expression Analysis (LTEA) Assay for Early growth response protein 1 (EGR1) transcription factor using HepaRG (AID 2283490)
Summary of the method: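 EGR1 expression change in human HepaRG after 48 h chemical exposure, assessed by housekeeping-normalized qRT-PCR; concentration-response up to 100 uM, fitted in both directions against DMSO controls.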

[4] = read-out: Ezrin (EZR), EZR (gene 7430); test: LTEA_HepaRG_EZR: Life Technologies and Expression Analysis (LTEA) Assay for Ezrin (EZR) using HepaRG (AID 2283491)
Summary of the method: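 Read-out is EZR transcript level by qRT-PCR, normalized to three housekeeping genes and fitted bidirectionally against the DMSO control. Human HepaRG cells received test chemicals for 48 h at eight half-log concentrations up to 100 uM in 0.5% DMSO.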

[5] = read-out: Cytochrome P450 3A7 (Homo sapiens) (UniProt P24462); test: LTEA_HepaRG_CYP3A7: Life Technologies and Expression Analysis (LTEA) Assay for CYP3A7 using HepaRG (AID 2283492)
Summary of the method: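 Cells were thawed, plated, cultured 48 h, then treated for a further 48 h with chemicals (eight-point half-log series from 100 uM, 0.5% DMSO). RNA was isolated and CYP3A7 expression quantified by qRT-PCR normalised to ACTB, GAPDH and POLR2A.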

CYP3A5 (gene 1577) = test: LTEA_HepaRG_CYP3A5: Life Technologies and Expression Analysis (LTEA) Assay for CYP3A5 using HepaRG (AID 2283493)
Summary of the method: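 qRT-PCR read-out: CYP3A5 transcript in HepaRG lysates, housekeeping-normalized (ACTB/GAPDH/POLR2A), fitted bidirectionally against 0.5% DMSO baseline. Exposure 48 h, eight half-log concentrations up to 100 uM, duplicates.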

[6] = read-out: Fatty Acid-Binding Protein 1 (FABP1), FABP1 (gene 2168); test: LTEA_HepaRG_FABP1: Life Technologies and Expression Analysis (LTEA) Assay for Fatty Acid-Binding Protein 1 (FABP1) using HepaRG (AID 2283494)
Summary of the method: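 Values reflect bidirectional concentration-response fitting of FABP1 mRNA change against 0.5% DMSO controls. Human HepaRG cultures received eight half-log doses (top 100 uM) for 48 h; expression quantified by TaqMan qRT-PCR with housekeeping-gene normalization.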

[7] = read-out: Cytochrome P450 4A22 (Homo sapiens) (UniProt Q5TCH4); test: LTEA_HepaRG_CYP4A22: Life Technologies and Expression Analysis (LTEA) Assay for Cytochrome P450 4A22 (CYP4A22) using HepaRG (AID 2283495)
Summary of the method: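 Cryopreserved HepaRG cells, plated and cultured 48 h, then switched to serum-free induction medium and treated 48 h (duplicates, up to 100 uM, half-log steps, 0.5% DMSO). Expression change of CYP4A22 was fitted bidirectionally against vehicle.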

[8] = read-out: Pro-epidermal growth factor (Homo sapiens) (UniProt P01133); test: LTEA_HepaRG_EGF: Life Technologies and Expression Analysis (LTEA) Assay for Epidermal growth factor (EGF) using HepaRG (AID 2283489)
Summary of the method: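 EGF expression changes in human HepaRG cells are scored by bidirectional fitting relative to 0.5% DMSO controls. Chemicals are tested at eight half-log concentrations up to 100 uM for 48 h in serum-free induction medium.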

Measured: AC50

Sequence of Cytochrome P450 3A7 (Homo sapiens) (P24462 whole entry, looked up): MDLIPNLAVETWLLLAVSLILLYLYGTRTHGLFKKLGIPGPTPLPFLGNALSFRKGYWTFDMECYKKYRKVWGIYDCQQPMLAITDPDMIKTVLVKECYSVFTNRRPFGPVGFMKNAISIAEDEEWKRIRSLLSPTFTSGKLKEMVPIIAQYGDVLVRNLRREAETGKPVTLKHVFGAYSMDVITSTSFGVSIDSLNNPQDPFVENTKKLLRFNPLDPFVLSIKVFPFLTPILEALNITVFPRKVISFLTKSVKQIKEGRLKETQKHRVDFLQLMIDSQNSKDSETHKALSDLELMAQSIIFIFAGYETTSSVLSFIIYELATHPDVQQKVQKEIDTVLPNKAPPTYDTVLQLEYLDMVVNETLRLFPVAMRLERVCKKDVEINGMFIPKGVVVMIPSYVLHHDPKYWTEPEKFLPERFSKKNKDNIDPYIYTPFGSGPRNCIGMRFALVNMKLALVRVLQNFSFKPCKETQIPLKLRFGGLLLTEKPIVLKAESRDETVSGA
Sequence of Cytochrome P450 3A4 (Homo sapiens) (P08684 whole entry, looked up): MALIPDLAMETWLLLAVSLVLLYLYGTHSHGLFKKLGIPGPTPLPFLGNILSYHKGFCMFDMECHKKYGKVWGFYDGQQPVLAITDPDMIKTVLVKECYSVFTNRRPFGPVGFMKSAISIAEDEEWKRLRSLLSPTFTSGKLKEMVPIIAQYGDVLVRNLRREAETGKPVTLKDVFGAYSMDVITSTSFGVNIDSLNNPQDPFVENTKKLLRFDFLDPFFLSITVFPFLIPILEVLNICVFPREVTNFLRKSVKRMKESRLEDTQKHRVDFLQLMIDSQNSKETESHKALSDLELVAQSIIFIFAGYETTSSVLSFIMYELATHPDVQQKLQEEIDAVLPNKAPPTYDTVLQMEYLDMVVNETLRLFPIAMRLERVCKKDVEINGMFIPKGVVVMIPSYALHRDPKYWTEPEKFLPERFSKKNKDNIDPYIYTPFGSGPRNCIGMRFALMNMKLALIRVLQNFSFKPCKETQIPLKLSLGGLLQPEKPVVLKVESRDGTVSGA

Cc1cc(Cc2ccc(N)c(C)c2)ccc1N
active: [1] 4.94 µM | [5] 10.8 µM
not listed: [8]
inactive: all other assays above

Nc1nc(=S)c2[nH]cnc2[nH]1
active: CYP4A11 (gene 1579) 6.3 µM | [1] 27.6 µM | [2] 8.69 µM | [3] 7.2 µM | [4] 0.586 µM | [6] 9.73 µM | [7] 7.06 µM
inactive: [8] | CYP3A5 (gene 1577)

NC(=Nc1ccccc1)Nc1ccccc1
active: [2] 27.6 µM
not listed: [8]
inactive: all other assays above

OCC(CO)n1cnc(-c2ccc(F)cc2)c1-c1ccnc(Oc2ccccc2)n1
inactive: [2] | [4] | CYP3A5 (gene 1577)
active: CYP4A11 (gene 1579) 16.9 µM | [1] 3.72 µM | [3] 20.7 µM | [5] 7.88 µM | [6] 11.2 µM | [7] 16.6 µM

COC(=O)CCC(=O)OC
not listed: [8]
inactive: all other assays above

c1ccc2occc2c1
inactive: all assays above

CC1=C(C)S(=O)(=O)CCS1(=O)=O
active: CYP4A11 (gene 1579) 89.5 µM | [1] 50 µM | [3] 80.6 µM | [5] 72 µM | [6] 88.1 µM | [7] 50 µM
inactive: [2] | [4] | CYP3A5 (gene 1577)

Cc1cc(SC2=C(O)C[C@@](CCc3ccc(N)cc3)(C(C)C)OC2=O)c(C(C)(C)C)cc1CO
active: CYP4A11 (gene 1579) 2.25 µM | [1] 0.344 µM | [8] 6.35 µM | [5] 0.151 µM | [6] 3.12 µM | [7] 1.67 µM
inactive: [2] | [3] | [4] | CYP3A5 (gene 1577)

CC(C)(O)c1ccc(CNC(=O)c2cccnc2Oc2ccc(F)cc2)cc1
active: CYP4A11 (gene 1579) 10.2 µM | [1] 8.47 µM | [5] 9.92 µM | [6] 21.9 µM | [7] 26.6 µM
inactive: [2] | [3] | [4] | CYP3A5 (gene 1577)

C/C=C/c1ccc(OC)cc1
not listed: [8]
inactive: all other assays above

O=C(Oc1ccccc1)c1cccc(C(=O)Oc2ccccc2)c1
inactive: all assays above

CC(C)(C)c1ccccc1
not listed: [8]
inactive: all other assays above

CSc1ccc(Oc2ccc(S(N)(=O)=O)cc2CN(C)C)cc1C
active: CYP4A11 (gene 1579) 77.5 µM | [1] 14 µM | [2] 75.2 µM | [7] 85.1 µM
not listed: [8]
inactive: all other assays above

O=[Si]=O
not listed: [7] | [8]
inactive: all other assays above

C/C=C/C=C/C(=O)O
not listed: [7] | [8]
inactive: all other assays above

CCCCC(CC)COC(=O)CCCCCCCC(=O)OCC(CC)CCCC (stereo not drawn)
not listed: [8]
inactive: all other assays above

CCOCCOCCO
not listed: [8]
inactive: all other assays above

CCCCc1nc2cccnc2n1Cc1ccc(-c2ccccc2-c2nnn[nH]2)cc1
active: [1] 16 µM | [5] 13.7 µM
not listed: [6]
inactive: all other assays above

Cc1ccc(-c2cc(C(F)(F)F)nn2-c2ccc(S(N)(=O)=O)cc2)cc1
inactive: [3] | [4] | [7]
active: CYP4A11 (gene 1579) 6 µM | [2] 68.8 µM | CYP3A5 (gene 1577) 82 µM | [6] 50 µM

CCCCCCCCCCCCCCOS(=O)(=O)O
active: CYP4A11 (gene 1579) 4.9 µM
not listed: [8]
inactive: all other assays above

CCc1nc(N)nc(N)c1-c1ccc(Cl)cc1
active: CYP4A11 (gene 1579) 64.2 µM | [2] 77.8 µM | [7] 60.7 µM
not listed: [1]
inactive: all other assays above

CC(C)NCC(O)c1ccc(O)c(O)c1 (stereo not drawn)
active: [4] 1.8 µM | CYP3A5 (gene 1577) 0.153 µM | [6] 0.479 µM
inactive: CYP4A11 (gene 1579) | [2] | [3] | [7]

CN(C)C(=O)NC1(c2ccccc2)CCN(CCC[C@]2(c3ccc(Cl)c(Cl)c3)CCCN(C(=O)c3ccccc3)C2)CC1
active: CYP4A11 (gene 1579) 23.6 µM | [2] 18.1 µM | [3] 23.1 µM | [4] 23.4 µM | [6] 20.5 µM | [7] 23.7 µM
inactive: [8] | CYP3A5 (gene 1577)

O=C(O)c1[nH]n(-c2ccc(S(=O)(=O)O)cc2)c(=O)c1N=Nc1ccc(S(=O)(=O)O)cc1
not listed: [8]
inactive: all other assays above

CC(C)c1cccc(C(C)C)c1
not listed: [8]
inactive: all other assays above

CCCC(=O)O
not listed: [8]
inactive: all other assays above

CN(C)CCCN1c2ccccc2Sc2ccc(Cl)cc21
inactive: [8] | [4] | [5] | [7]
active: CYP4A11 (gene 1579) 84.7 µM | [2] 61.3 µM | [3] 88.2 µM | CYP3A5 (gene 1577) 83.7 µM | [6] 88.3 µM

CCCCC(CC)COP(=O)(OCC(CC)CCCC)OCC(CC)CCCC (stereo not drawn)
active: [1] 5.79 µM | [5] 5.61 µM
not listed: [8]
inactive: all other assays above

CCCCCCCC(=O)OC
not listed: [8]
inactive: all other assays above

CC(COCC(C)OC(=O)c1ccccc1)OC(=O)c1ccccc1 (stereo not drawn)
not listed: [8]
inactive: all other assays above

CC(=O)[C@@]1(O)CC[C@H]2[C@@H]3CCC4=CC(=O)CC[C@]4(C)[C@H]3CC[C@@]21C
inactive: [2] | [3] | [4] | [6]

CC(=O)CC(c1ccccc1)c1c(O)c2ccccc2oc1=O (stereo not drawn)
active: [5] 34.7 µM
not listed: [1] | [8]
inactive: all other assays above

CCC(C)N(C)C(=O)c1cc2ccccc2c(-c2ccccc2Cl)n1 (stereo not drawn)
active: CYP4A11 (gene 1579) 15.4 µM | [1] 3.23 µM | [2] 46.6 µM | CYP3A5 (gene 1577) 31.8 µM | [6] 13 µM | [7] 13.1 µM
inactive: [3] | [4] | [5]

O=C1NC(=O)C(c2ccccc2)(c2ccccc2)N1
active: CYP4A11 (gene 1579) 12.1 µM | [6] 17.9 µM | [7] 9.92 µM
inactive: [2] | [3] | [4] | CYP3A5 (gene 1577)

O=C1CCCCC1
not listed: [8]
inactive: all other assays above

Oc1ccc(O)cc1
not listed: [8]
inactive: all other assays above

COC(=O)[C@H]1[C@H]2C[C@@H]3c4[nH]c5cc(OC)ccc5c4CCN3C[C@H]2C[C@@H](OC(=O)c2cc(OC)c(OC)c(OC)c2)[C@@H]1OC
active: CYP4A11 (gene 1579) 48.8 µM | [2] 55.1 µM | [8] 42.2 µM | [3] 64.2 µM | [4] 8.38 µM

O=C1OC(c2ccc(O)cc2)(c2ccc(O)cc2)c2ccccc21
active: CYP4A11 (gene 1579) 80.1 µM | CYP3A5 (gene 1577) 62.1 µM
not listed: [1] | [5]
inactive: all other assays above

CS(=O)(=O)c1ccc([C@@H](C[C@H]2CCC(=O)C2)C(=O)Nc2cnccn2)cc1Cl
inactive: CYP4A11 (gene 1579) | [3] | [4] | [6]
active: [2] 18.6 µM

CC(C)COC(=O)CCCCC(=O)OCC(C)C
not listed: [8]
inactive: all other assays above

OCC(O)CO
not listed: [8]
inactive: all other assays above

O=C(O)c1cccnc1
not listed: [8]
inactive: all other assays above

Nc1nc(Cl)nc2c1ncn2[C@H]1C[C@H](O)[C@@H](CO)O1
active: CYP4A11 (gene 1579) 1.41 µM | [3] 0.272 µM | CYP3A5 (gene 1577) 0.481 µM | [6] 1.33 µM | [7] 5.92 µM
inactive: [2] | [4]

CCCCC(CC)CO (stereo not drawn)
not listed: [8]
inactive: all other assays above

O=Cc1ccccc1C=O
not listed: [8]
inactive: all other assays above

CCc1cc(C2=C(C(=O)O)N(c3ccccc3C(F)(F)F)S(=O)(=O)c3ccccc32)cc2c1OCO2
inactive: [4] | CYP3A5 (gene 1577) | [6]
active: CYP4A11 (gene 1579) 39.7 µM | [1] 0.679 µM | [2] 82.1 µM | [3] 9.92 µM | [5] 0.645 µM | [7] 41 µM

Cn1cnc2c1c(=O)[nH]c(=O)n2C
inactive: [2] | [3] | [4] | [6]

Cc1c(C)c2c(c(C)c1O)CCC(C)(COc1ccc(CC3SC(=O)NC3=O)cc1)O2 (stereo not drawn)
active: CYP4A11 (gene 1579) 27.5 µM | [3] 88.3 µM | CYP3A5 (gene 1577) 15.8 µM | [7] 25.8 µM
inactive: [2] | [8] | [4] | [6]
